A short description of test [1]: qHTS assay to identify small molecule agonists of the androgen receptor (AR) signaling pathway in the presence of an antagonist - cell viability counter screen (AID 1259379).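 Note: MDA-kb2 human breast cancer cells carrying an MMTV luciferase reporter; series mostly up to about 92 µM; nearly all actives have a fitted effect of over 25% in size.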 The method in brief: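 Viability counter screen: CellTiter-Fluor fluorescence, measured in the same wells as the luciferase read-out. MDA-kb2 cells, 3,000/well, with nilutamide at 3.0uM final and compounds at 15 concentrations, 16 hr at 37C, 0% CO2.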
(In general: Quantitative high-throughput screening tests each substance at several concentrations.)

The nature of test [2]: qHTS assay to identify small molecule agonists of the estrogen receptor beta (ER-beta) signaling pathway - cell viability counter screen (AID 1259380). Note: nearly all actives have a fitted effect of over 30% in size. Note: potency is the fitted concentration of half-maximal effect. The method in brief:
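Luminescence read-out (CellTiter-Glo, 30 min, room temp) taken in the same wells as the beta-lactamase reporter assay; ER-beta-UAS-bla HEK293T cells exposed to DMSO-dissolved compounds for 16 hr at 37C in 2% charcoal-stripped FBS medium.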

The nature of test [3]: qHTS assay to identify small molecule antagonists of the estrogen receptor beta (ER-beta) signaling pathway - cell viability counter screen (AID 1259382).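 Note: HEK293T cells carrying ER-beta-UAS-bla reporter stimulated with estradiol; series mostly up to about 92 µM; nearly all actives have a fitted effect of over 55% in size.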 The method in brief: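 Luminescent ATP read-out (CellTiter-Glo, 30 min, RT) taken in the same wells as the bla reporter assay. HEK293T ER-beta-UAS-bla cells in 2% charcoal-stripped FBS were exposed to compounds with 1nM E2 for 16 hr at 37C.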

Test [4] addresses Estrogen receptor (Homo sapiens) (UniProt P03372). Kind of test: qHTS assay to identify small molecule agonists of the estrogen receptor alpha (ER-alpha) signaling pathway in the presence of an antagonist (AID 1259383; calls by dose curve; note: top concentration of the series differs between compounds; nearly all actives have a fitted effect of over 15% in size). The method in brief:
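Luciferase luminescence (ONE-Glo, 30min at room temperature) measured in VM7Luc4E2 cells after 22hr compound exposure at 15 concentrations, with 10.0nM ICI-182,780 final present; cells express endogenous ER-alpha and carry four EREs upstream of luciferase.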

Test [5] in a line: qHTS assay to identify small molecule agonists or antagonists of the thyroid stimulating hormone receptor (TSHR) signaling pathway - wild type cell line counter screen (AID 1259384; calls by dose curve). Summed up: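 Counter screen in untransfected Hek293: compounds (15-point titration, triplicate) plus phosphodiesterase inhibitor Ro20-1724 added after 18 h plating; 30 min RT. Intracellular cAMP via competitive d2/cryptate immunoassay, 1 h incubation.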

Test [6] has as its target Thyrotropin receptor (Homo sapiens) (UniProt P16473). The experiment in a line: qHTS assay to identify small molecule antagonists of the thyroid stimulating hormone receptor (TSHR) signaling pathway (AID 1259385; calls by dose curve; note: nearly all actives have a fitted effect of over 20% in size; note: potency is the fitted concentration of half-maximal effect). The method in brief: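 Antagonist mode: compound-treated TSHR-expressing HEK293 cells were stimulated with 1.5 ng/mL TSH (final) in presence of Ro20-1724 for 30 min at RT. HTRF cAMP detection after 1 h; each compound tested at 15 concentrations, triplicate.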

A short description of test [7]: qHTS assay to identify small molecule agonists of the estrogen receptor alpha (ER-alpha) signaling pathway in the presence of an antagonist - cell viability counter screen (AID 1259386). Note: series mostly up to about 92 µM; nearly all actives have a fitted effect of over 30% in size. The method in brief: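 Read-out: CellTiter-Fluor fluorescence after 1hr reagent incubation, measured in the same wells as the luciferase readout. VM7Luc4E2 cells were exposed to 15 compound concentrations with 10.0nM ICI-182,780 for 22hr at 37C.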

The target in test [8] is Androgen receptor (Homo sapiens) (UniProt P10275). The experiment in a line: qHTS assay to identify small molecule agonists of the androgen receptor (AR) signaling pathway in the presence of an antagonist (AID 1259381; calls by dose curve; note: nearly all actives have a fitted effect of over 15% in size; note: potency is the fitted concentration of half-maximal effect). Summed up: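 Luciferase read-out (ONE-Glo, 30min room temperature) in MDA-kb2 MMTV-reporter cells; agonist mode run in presence of AR antagonist nilutamide, 3.0uM final. Compounds tested as 15-point series, 16hr exposure at 37C, 0% CO2.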

Test [9] addresses Estrogen receptor beta (Homo sapiens) (UniProt Q92731). The experiment in a line: qHTS assay to identify small molecule antagonists of the estrogen receptor beta (ER-beta) signaling pathway (AID 1259378; active = well fitted inhibition curve with a large enough effect in the signal ratio in the repeat runs, not every such curve was filed as active; the % refers to the signal ratio). Summed up: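 Antagonist mode: compounds added to beta-lactamase reporter HEK293T ER-beta-UAS cells stimulated with E2 (1nM final), 16 hr at 37C. LiveBLAzer B/G FRET substrate, 2 hours room temperature, fluorescence read-out.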

A number with no mark means an inactive call. Inconclusive results are not listed. Active and inactive are the calls of the source. Unless noted, calls come from the whole dose curve; as a rule, active = well fitted curve in the direction sought with a large enough effect in the repeat runs; inconclusive = weak or mixed curves; inactive = no such curve, though single readings can be large; an effect the other way counts as inactive or inconclusive.
% is set by controls: 0 for no effect and ±100 for the full control effect.

Estrogen receptor (Homo sapiens), sequence (P03372 whole entry, looked up): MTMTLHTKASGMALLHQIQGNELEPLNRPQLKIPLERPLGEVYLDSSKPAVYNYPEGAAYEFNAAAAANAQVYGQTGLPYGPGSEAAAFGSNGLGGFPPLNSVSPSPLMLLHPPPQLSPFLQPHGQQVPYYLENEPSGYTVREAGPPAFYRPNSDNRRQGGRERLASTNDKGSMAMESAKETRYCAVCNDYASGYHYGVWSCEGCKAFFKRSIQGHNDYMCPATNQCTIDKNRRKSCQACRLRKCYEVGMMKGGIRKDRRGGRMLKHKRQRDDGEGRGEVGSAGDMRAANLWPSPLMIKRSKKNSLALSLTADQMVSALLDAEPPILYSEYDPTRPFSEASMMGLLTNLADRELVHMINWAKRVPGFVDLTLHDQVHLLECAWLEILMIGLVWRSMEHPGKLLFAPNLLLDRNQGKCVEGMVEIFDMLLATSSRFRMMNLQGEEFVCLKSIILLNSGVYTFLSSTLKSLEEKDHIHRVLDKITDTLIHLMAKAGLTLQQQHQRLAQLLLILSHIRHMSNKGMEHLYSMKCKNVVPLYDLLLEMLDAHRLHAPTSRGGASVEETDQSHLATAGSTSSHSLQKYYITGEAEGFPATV
Thyrotropin receptor (Homo sapiens), sequence (P16473 whole entry, looked up): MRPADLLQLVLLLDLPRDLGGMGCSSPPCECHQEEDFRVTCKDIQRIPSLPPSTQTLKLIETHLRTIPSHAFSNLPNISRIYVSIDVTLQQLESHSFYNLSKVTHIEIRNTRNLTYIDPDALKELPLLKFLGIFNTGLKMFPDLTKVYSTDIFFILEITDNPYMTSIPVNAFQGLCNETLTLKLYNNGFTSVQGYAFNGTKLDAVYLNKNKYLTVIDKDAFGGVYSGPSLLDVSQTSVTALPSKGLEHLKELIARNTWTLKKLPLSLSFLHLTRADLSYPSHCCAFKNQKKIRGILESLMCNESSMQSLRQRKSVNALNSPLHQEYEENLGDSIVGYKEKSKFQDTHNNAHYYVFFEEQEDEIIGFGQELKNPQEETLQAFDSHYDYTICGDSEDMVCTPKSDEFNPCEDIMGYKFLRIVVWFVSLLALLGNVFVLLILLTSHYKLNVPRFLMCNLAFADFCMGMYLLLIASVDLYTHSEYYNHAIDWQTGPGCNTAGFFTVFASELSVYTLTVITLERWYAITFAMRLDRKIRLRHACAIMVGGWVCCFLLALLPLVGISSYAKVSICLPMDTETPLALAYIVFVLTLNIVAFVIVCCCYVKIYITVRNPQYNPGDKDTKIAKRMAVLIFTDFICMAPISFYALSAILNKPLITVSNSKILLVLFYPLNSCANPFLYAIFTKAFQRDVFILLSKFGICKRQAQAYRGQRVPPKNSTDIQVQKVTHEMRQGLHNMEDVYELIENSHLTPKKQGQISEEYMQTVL
Androgen receptor (Homo sapiens), sequence (P10275 whole entry, looked up): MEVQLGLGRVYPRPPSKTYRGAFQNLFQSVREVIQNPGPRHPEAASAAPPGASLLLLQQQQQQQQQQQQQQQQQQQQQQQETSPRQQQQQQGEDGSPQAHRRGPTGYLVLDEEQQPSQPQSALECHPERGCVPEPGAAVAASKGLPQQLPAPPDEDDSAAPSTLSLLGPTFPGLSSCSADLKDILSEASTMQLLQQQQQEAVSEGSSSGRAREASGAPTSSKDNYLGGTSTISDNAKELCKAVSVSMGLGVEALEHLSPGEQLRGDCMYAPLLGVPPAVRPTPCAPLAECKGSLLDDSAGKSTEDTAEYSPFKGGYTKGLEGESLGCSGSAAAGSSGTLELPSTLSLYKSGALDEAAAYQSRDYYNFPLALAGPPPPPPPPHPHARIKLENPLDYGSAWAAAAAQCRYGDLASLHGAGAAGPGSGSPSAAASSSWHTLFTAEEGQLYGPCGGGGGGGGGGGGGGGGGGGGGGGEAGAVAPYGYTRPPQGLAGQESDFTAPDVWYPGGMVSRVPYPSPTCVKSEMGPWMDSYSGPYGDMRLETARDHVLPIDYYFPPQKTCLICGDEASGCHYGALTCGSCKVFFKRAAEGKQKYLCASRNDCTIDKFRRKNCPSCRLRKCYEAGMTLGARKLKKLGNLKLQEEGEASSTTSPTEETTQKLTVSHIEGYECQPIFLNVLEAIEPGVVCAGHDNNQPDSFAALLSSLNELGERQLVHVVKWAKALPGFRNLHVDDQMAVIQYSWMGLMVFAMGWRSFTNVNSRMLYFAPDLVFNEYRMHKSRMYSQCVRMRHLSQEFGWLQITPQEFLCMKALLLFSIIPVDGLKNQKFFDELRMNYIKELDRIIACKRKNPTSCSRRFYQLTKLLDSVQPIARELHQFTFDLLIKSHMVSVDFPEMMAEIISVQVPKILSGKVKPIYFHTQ
Estrogen receptor beta (Homo sapiens), sequence (Q92731 whole entry, looked up): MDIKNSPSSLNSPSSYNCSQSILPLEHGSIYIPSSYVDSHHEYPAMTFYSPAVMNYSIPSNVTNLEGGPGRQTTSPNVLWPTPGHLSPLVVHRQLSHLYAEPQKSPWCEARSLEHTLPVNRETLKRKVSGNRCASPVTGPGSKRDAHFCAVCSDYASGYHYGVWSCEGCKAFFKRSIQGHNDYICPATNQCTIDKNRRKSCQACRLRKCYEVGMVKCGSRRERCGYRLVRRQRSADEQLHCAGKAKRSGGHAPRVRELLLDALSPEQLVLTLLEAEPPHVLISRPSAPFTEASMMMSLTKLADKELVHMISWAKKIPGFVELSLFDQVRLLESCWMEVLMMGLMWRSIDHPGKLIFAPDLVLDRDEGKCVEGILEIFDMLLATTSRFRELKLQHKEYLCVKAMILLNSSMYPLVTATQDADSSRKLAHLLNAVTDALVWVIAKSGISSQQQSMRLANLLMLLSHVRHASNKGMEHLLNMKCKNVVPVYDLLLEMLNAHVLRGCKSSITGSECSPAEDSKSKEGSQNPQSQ

For `COC(Cc1ccccc1)OC`, the Potency result in test [1], in test [2], in [3], in test [4], in test [5] and in test [6] was “inactive” in each case. In addition, the Potency result in test [7] is “inactive”.
Take `CCCCCCCCCCCCCCCBr`: the Potency result in [1], in [2], in [3], in test [4], in test [5] and in test [6] was “inactive” throughout. Further, the Potency result in [7] is “inactive”.
Regarding `O=C(CCN1CCN2CCCC2C1)N1c2ccccc2Sc2ccc(Cl)cc21` (centres undefined), the activity change, negative = cytotoxicity in test [1] is -7.38% [at 19 µM]; in test [2], -14.2% [at 19 µM]; in test [3], -9.75% [at 19 µM]. Besides, the activation in test [8] is -1.48% [at 19 µM]; in test [4], -1.43% [at 19 µM]. Also, the cAMP activity change in test [5] is -1.23% [at 18.9 µM, hits give high values].
On to `NCCCN(CCO)CCO`, for which the Potency entry in test [1], in [2], in [8], in [3], in [4] and in test [5] was “inactive” in each case. The Potency entry in [6] and in test [7] was “inactive” throughout.
With `O=C(Cl)c1c(Cl)cccc1Cl`, the Potency entry in test [1], in test [2], in [3], in test [4], in test [5] and in [6] was “inactive” each time. In test [7], the Potency result is “inactive”.
Consider `O=C(O)[C@@H]1[C@H]2C[C@H]3c4[nH]c5ccccc5c4CCN3C[C@@H]2CC[C@@H]1O`, for which the Potency entry in [1], in [2], in test [8], in [3], in [4] and in test [5] was “inactive” in each case. In addition, the Potency entry in test [6] and in test [7] was “inactive” throughout.
For `CC(C)CCCC(C)CCO` (centres undefined), the Potency entry in [1], in test [2], in [8], in [3], in test [4] and in test [5] was “inactive” throughout. The Potency entry in test [6] and in test [7] was “inactive” in each case.
Regarding `O=C(O)c1cn(C2CC2)c2cc(Cl)c(F)cc2c1=O`, the Potency entry in [1], in test [2], in [8], in [3], in test [4] and in [5] was “inactive” in each case. For the same compound, the Potency entry in test [7] was “inactive”.
As for `O=C(NS(=O)(=O)/C=C/c1cccs1)c1ccc(F)cc1Br`, the Potency entry in test [1], in [2], in test [8], in [3], in test [4] and in test [7] was “inactive” each time.
For `O=C(O)Cc1sc(-c2ccccc2)nc1-c1ccc(Cl)cc1`, the Potency entry in test [1], in test [8], in test [4], in [5], in test [6] and in test [7] was “inactive” in each case. Also, the Potency in test [2] was 21.1 µM (active).
For `CN(C)CC/C=C1\c2ccccc2COc2ccccc21`, the Potency result in test [1], in test [8], in [5] and in [7] was “inactive” throughout. For the same compound, the Potency is 26.6 µM (active) in test [2] and 29.8 µM (active) in [6].
As to `c1ccc(CNCc2ccccc2)cc1`, the Potency result in test [1], in [2], in [3], in [4], in test [5] and in [6] was “inactive” in each case. The Potency result in test [7] is “inactive”.
Consider `CCOC(=S)SSC(=S)OCC`, for which the Potency entry in test [1], in test [2], in [3], in test [4], in test [5] and in test [6] was “inactive” in each case. For the same compound, the Potency entry in [7] was “inactive”.
Consider `CC(C)NCC(O)COc1ccc(CC(N)=O)cc1` (centres undefined), for which the Potency result in test [1], in test [2], in [3], in test [4] and in [5] was “inactive” throughout.
Consider `FC(F)(F)C(F)(F)C(F)(F)C(F)(F)C(F)(F)C(F)(F)CCI`, for which the Potency result in test [1], in test [2], in test [3], in [4], in [5] and in test [6] was “inactive” in each case. Further, in [7], the Potency entry was “inactive”.
`CCCOc1ccc2nc(NC(=O)OC)[nH]c2c1`: the Potency result in [1], in [2], in [8], in test [3], in [4] and in [5] was “inactive” in each case. The Potency entry in test [7] was “inactive”.
Consider `CC(=O)OCCc1ccccc1`, for which the Potency result in [1], in test [2], in test [3], in [4], in [5] and in test [6] was “inactive” in each case. Further, the Potency entry in [7] is “inactive”.
`O=C1[C@H](CC[C@H](O)c2ccc(F)cc2)[C@@H](c2ccc(O)cc2)N1c1ccc(F)cc1`: the Potency result in test [1], in test [2], in test [3], in test [4], in test [5] and in [6] was “inactive” in each case. For the same compound, the Potency entry in test [7] was “inactive”.
For the compound `COc1ccc(C(C)=O)cc1`, the Potency result in test [9], in [1], in [8], in test [3], in [4] and in test [7] was “inactive” each time.
Regarding `CN1CCN(C2=Nc3ccccc3Sc3ccc(Cl)cc32)CC1`, the Potency result in test [1], in test [2], in test [8], in test [3], in test [5] and in [6] was “inactive” each time. In addition, in test [7], the Potency result is “inactive”.
Turning to `Nc1ccc(C(=O)Nc2ccccc2N)cc1`, the Potency entry in test [1], in test [4], in [5], in test [6] and in test [7] was “inactive” in each case. The Potency in [2] was 0.841 µM (active); in test [8], 5.96 µM (active).
Take `CCOC(=O)C1=C(C)NC(C)=C(C(=O)OC)C1c1cccc([N+](=O)[O-])c1` (centres undefined): the Potency entry in test [1], in test [2], in test [3], in test [4], in test [5] and in test [6] was “inactive” each time. The Potency result in [7] is “inactive”.
`NC(=S)N/N=C/c1cccnc1`: the Potency result in test [1], in test [2], in test [8], in [3], in test [5] and in test [7] was “inactive” throughout.
In the case of `CN(C)CCCOc1nn(Cc2ccccc2)c2ccccc12`, the Potency entry in test [9], in [1], in test [3], in test [4], in test [5] and in test [6] was “inactive” each time. For the same compound, the Potency result in test [7] is “inactive”.

Source of the values: PubChem BioAssay (Tox21).
